From the supplement of paper PMC11732987, “Enantioselective OTUD7B fragment discovery through chemoproteomics screening and high-throughput optimisation” (Communications Chemistry, 2025)

Experiments:
Assay in all cases: log2 ratio of Biotin-Ahx-Ub-VS probe labelling (fragment/DMSO); higher = less target engagement (more negative = stronger competition), active = hit call of the paper (q ≤ 0.05, log2 ratio ≤ -1)
Conditions in all cases: compound concentration: 200 uM; treatment time: 3 h
USP42 = target: T1, USP42 (UniProt Q9H9J4)
T1 sequence (whole entry): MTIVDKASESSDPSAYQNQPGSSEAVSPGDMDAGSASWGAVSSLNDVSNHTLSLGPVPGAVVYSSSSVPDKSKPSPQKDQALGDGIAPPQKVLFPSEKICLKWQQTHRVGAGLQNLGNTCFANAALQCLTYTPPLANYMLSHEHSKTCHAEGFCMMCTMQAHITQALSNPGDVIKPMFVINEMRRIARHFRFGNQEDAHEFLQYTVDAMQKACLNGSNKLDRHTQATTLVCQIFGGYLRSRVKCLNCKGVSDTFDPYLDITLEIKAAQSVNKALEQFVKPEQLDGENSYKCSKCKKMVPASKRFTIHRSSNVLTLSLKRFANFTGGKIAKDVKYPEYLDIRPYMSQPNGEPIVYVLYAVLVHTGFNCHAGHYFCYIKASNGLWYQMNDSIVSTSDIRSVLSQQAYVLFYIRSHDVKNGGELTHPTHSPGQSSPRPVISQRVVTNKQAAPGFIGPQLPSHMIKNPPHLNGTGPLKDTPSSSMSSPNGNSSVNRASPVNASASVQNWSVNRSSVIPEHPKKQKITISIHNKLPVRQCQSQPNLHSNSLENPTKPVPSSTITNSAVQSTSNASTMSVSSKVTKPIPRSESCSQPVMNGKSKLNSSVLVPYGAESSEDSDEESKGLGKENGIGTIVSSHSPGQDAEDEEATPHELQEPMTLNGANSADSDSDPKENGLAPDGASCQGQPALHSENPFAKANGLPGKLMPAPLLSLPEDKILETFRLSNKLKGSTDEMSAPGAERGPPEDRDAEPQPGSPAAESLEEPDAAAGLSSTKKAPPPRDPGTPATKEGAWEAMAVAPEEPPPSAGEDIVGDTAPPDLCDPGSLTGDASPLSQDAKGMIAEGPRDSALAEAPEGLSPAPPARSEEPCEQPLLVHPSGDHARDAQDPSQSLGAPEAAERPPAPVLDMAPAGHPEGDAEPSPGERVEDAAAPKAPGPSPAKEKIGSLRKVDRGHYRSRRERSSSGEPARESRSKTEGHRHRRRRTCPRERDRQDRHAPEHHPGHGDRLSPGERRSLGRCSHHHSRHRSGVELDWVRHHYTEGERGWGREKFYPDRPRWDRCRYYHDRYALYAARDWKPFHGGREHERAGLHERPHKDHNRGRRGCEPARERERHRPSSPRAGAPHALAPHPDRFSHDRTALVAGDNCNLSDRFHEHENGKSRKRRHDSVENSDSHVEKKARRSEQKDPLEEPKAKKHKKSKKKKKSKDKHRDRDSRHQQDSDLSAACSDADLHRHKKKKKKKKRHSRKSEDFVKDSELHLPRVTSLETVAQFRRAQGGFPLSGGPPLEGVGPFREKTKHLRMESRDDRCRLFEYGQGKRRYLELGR
In short: (§1)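 Labelling with Biotin-Ahx-Ub-VS (0.5 µM final, 1 h) followed a 3 h triplicate treatment of HEK293T lysate (495 µg per sample, Tris/CHAPS/IGEPAL buffer with protease inhibitors) with fragment at 200 µM or vehicle. Labelled DUBs were NeutrAvidin-enriched, digested with LysC and trypsin, and run by diaPASEF LC-MS/MS. The values, average log2 fragment/vehicle ratios by unpaired t-test, come from global-median-normalised Spectronaut label-free quantities. Proteins with ≥2 unique peptides were used.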

USP46 = USP46 (UniProt P62068)
USP46, sequence (P62068 whole entry): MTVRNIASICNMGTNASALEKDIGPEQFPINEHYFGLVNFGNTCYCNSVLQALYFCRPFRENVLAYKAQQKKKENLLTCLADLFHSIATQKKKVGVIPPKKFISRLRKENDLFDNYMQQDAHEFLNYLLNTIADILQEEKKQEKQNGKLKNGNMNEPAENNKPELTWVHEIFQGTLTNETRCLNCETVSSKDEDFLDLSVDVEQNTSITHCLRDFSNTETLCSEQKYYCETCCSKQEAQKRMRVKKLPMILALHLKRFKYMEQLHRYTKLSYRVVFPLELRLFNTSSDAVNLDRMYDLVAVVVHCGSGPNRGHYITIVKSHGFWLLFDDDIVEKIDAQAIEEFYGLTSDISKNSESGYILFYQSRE
In short: as §1

USP47 = target: T2, USP47 (UniProt Q96K76)
T2 sequence (whole entry): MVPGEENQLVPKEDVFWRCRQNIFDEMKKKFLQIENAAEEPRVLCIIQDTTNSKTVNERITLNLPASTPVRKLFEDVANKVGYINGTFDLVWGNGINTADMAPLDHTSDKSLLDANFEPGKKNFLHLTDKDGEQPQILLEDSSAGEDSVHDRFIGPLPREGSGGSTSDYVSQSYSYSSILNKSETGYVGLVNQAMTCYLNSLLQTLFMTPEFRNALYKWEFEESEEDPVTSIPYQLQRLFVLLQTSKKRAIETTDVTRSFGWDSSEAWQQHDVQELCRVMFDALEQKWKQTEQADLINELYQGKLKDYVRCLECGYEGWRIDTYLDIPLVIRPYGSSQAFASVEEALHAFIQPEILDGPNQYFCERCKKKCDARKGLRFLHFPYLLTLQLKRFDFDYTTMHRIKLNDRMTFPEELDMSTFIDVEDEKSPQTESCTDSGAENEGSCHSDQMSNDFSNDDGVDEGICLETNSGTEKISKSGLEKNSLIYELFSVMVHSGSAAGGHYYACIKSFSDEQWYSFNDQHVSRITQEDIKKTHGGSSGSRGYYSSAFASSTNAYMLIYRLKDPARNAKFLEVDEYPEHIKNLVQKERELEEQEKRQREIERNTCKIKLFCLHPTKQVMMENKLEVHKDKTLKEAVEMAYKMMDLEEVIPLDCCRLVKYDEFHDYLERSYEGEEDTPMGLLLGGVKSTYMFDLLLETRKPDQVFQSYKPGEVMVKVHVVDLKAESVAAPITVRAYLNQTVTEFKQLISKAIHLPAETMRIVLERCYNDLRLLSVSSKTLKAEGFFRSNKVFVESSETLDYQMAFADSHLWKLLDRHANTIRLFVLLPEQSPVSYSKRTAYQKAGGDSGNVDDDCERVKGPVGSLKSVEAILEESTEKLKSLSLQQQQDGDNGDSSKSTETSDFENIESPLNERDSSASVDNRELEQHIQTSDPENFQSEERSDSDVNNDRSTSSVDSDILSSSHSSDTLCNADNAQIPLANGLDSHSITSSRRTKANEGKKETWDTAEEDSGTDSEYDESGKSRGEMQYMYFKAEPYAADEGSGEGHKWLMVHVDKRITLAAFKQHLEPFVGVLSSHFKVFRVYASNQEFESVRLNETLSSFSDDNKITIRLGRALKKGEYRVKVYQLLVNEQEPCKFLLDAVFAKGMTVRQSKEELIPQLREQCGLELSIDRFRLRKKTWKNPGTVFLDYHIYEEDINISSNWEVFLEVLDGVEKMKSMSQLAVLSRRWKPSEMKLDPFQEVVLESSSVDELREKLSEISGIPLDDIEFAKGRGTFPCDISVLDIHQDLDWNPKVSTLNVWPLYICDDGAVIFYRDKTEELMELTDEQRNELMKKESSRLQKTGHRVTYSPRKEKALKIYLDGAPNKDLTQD
In short: as §1

USP48 = target: T3, USP48 (UniProt Q86UV5)
T3 sequence (whole entry): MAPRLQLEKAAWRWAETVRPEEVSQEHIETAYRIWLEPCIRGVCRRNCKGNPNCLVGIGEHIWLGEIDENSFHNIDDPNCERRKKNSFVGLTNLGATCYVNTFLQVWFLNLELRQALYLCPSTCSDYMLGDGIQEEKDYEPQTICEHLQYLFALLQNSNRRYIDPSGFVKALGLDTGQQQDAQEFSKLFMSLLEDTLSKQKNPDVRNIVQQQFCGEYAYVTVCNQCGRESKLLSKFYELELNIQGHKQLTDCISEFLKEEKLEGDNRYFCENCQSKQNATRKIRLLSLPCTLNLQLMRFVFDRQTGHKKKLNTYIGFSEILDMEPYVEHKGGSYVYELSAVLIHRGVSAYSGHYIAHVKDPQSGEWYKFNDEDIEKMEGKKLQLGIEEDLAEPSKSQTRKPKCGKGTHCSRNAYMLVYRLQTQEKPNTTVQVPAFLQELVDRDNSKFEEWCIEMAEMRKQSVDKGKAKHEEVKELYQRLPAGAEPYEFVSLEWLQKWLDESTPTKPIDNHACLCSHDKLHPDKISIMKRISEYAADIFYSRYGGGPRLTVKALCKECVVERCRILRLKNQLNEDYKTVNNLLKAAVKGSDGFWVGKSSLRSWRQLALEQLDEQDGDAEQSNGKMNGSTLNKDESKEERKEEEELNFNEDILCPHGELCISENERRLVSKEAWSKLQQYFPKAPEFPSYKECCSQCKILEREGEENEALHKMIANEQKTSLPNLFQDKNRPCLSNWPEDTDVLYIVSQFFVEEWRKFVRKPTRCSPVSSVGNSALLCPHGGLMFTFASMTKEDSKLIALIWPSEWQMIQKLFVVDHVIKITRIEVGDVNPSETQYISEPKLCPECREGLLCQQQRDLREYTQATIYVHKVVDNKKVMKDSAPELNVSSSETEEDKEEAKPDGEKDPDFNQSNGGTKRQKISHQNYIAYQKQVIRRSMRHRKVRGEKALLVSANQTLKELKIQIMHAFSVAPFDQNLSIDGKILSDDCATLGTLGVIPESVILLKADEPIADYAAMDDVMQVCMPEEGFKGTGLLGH
In short: as §1

USP5 = target: T4, USP5 (UniProt P45974)
T4 sequence (whole entry): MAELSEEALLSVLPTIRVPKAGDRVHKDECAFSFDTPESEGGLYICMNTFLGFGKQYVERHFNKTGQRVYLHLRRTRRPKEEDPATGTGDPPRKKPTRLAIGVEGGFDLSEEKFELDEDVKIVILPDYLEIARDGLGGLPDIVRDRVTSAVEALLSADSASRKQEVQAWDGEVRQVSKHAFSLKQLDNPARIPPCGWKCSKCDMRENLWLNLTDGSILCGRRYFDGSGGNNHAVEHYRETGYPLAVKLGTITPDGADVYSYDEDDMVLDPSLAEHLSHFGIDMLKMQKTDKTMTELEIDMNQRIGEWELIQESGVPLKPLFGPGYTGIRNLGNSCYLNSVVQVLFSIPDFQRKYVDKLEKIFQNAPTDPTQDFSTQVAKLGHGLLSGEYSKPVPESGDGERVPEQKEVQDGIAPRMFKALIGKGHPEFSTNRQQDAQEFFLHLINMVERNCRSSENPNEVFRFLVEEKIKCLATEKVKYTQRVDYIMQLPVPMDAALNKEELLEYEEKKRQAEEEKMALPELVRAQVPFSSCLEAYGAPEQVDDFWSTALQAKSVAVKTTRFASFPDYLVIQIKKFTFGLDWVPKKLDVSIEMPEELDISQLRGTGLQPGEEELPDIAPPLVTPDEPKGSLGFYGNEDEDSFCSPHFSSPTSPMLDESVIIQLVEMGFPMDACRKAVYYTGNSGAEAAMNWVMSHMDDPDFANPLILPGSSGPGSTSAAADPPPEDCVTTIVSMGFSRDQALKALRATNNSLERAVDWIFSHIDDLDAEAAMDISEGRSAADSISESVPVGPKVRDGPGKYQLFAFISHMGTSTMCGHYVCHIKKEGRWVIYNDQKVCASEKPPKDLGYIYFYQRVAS
In short: as §1

USP54 = USP54 (UniProt Q70EL1)
USP54, sequence (Q70EL1 whole entry): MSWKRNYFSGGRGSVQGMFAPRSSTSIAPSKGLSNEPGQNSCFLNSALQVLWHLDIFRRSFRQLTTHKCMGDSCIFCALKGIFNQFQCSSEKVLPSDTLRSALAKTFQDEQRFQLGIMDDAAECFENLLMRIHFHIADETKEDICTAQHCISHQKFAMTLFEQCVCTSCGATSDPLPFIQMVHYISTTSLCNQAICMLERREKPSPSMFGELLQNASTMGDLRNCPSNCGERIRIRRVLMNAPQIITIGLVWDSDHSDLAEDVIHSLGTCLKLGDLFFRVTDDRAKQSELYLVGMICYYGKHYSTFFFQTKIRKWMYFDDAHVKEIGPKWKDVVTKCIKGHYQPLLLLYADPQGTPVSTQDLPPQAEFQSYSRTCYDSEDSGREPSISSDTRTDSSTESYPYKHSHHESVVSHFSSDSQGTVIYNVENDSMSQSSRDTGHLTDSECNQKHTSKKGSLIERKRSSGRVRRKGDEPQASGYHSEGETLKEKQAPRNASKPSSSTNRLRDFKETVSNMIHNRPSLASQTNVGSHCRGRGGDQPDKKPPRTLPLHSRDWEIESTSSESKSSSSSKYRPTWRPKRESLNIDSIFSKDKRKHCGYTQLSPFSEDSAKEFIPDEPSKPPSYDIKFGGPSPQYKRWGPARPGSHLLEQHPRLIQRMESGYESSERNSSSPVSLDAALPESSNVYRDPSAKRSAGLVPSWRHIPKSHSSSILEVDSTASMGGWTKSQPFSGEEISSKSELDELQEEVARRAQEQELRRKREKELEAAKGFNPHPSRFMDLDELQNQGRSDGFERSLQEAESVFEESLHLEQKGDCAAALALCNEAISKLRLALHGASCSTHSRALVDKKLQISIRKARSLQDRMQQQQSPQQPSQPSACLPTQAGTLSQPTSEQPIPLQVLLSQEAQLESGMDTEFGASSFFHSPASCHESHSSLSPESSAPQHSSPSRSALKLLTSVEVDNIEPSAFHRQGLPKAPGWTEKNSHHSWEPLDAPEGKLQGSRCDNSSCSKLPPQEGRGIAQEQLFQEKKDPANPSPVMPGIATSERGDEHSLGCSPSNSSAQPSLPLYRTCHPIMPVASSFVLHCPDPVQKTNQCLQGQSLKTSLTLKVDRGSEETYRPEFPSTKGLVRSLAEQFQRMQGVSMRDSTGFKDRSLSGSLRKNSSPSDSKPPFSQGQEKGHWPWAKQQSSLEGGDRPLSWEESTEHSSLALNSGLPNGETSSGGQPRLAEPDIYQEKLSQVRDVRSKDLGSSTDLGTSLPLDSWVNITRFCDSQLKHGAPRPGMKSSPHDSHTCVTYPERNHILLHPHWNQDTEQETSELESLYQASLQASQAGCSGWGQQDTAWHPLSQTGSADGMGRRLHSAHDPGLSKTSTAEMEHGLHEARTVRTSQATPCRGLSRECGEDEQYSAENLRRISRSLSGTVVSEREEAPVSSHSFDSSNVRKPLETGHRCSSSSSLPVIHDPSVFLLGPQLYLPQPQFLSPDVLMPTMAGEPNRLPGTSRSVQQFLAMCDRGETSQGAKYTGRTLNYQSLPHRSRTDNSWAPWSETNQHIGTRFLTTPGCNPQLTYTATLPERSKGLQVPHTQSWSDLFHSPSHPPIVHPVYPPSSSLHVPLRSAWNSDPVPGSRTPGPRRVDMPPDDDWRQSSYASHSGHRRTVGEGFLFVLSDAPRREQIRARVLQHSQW
In short: as §1

USP7 = USP7 (UniProt Q93009)
In short: as §1

USP8 = target: T5, USP8 (UniProt P40818)
T5 sequence (whole entry): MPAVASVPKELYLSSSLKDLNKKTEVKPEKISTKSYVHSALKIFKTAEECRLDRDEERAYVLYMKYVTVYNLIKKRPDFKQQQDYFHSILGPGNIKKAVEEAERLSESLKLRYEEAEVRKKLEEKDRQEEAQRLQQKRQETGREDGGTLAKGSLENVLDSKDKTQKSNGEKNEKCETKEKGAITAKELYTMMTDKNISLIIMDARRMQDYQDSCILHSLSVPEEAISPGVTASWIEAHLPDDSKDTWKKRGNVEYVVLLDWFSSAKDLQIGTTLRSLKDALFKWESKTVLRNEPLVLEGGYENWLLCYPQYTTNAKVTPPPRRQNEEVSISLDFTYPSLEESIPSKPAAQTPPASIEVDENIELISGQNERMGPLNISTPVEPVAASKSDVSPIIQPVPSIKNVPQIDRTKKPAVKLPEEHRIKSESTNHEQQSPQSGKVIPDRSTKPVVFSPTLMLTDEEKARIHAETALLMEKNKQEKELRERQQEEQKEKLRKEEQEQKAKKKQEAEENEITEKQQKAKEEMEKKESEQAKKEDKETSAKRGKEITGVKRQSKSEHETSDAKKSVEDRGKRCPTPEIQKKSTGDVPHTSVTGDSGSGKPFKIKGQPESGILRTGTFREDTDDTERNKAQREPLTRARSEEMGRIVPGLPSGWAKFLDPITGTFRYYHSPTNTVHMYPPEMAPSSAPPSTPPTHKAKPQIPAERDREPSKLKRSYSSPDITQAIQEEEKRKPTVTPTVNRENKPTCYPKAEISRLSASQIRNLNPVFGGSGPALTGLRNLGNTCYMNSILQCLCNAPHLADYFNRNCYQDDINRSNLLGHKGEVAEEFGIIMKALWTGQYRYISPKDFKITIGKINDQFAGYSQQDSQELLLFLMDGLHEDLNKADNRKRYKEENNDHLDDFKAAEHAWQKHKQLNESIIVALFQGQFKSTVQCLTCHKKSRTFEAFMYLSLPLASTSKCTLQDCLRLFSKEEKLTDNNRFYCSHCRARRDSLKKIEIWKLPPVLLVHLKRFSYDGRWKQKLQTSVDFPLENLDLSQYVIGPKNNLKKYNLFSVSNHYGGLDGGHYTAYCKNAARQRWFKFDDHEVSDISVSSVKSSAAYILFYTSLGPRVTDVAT
In short: as §1

USP9X = USP9X (UniProt Q93008)
USP9X, sequence (Q93008 whole entry): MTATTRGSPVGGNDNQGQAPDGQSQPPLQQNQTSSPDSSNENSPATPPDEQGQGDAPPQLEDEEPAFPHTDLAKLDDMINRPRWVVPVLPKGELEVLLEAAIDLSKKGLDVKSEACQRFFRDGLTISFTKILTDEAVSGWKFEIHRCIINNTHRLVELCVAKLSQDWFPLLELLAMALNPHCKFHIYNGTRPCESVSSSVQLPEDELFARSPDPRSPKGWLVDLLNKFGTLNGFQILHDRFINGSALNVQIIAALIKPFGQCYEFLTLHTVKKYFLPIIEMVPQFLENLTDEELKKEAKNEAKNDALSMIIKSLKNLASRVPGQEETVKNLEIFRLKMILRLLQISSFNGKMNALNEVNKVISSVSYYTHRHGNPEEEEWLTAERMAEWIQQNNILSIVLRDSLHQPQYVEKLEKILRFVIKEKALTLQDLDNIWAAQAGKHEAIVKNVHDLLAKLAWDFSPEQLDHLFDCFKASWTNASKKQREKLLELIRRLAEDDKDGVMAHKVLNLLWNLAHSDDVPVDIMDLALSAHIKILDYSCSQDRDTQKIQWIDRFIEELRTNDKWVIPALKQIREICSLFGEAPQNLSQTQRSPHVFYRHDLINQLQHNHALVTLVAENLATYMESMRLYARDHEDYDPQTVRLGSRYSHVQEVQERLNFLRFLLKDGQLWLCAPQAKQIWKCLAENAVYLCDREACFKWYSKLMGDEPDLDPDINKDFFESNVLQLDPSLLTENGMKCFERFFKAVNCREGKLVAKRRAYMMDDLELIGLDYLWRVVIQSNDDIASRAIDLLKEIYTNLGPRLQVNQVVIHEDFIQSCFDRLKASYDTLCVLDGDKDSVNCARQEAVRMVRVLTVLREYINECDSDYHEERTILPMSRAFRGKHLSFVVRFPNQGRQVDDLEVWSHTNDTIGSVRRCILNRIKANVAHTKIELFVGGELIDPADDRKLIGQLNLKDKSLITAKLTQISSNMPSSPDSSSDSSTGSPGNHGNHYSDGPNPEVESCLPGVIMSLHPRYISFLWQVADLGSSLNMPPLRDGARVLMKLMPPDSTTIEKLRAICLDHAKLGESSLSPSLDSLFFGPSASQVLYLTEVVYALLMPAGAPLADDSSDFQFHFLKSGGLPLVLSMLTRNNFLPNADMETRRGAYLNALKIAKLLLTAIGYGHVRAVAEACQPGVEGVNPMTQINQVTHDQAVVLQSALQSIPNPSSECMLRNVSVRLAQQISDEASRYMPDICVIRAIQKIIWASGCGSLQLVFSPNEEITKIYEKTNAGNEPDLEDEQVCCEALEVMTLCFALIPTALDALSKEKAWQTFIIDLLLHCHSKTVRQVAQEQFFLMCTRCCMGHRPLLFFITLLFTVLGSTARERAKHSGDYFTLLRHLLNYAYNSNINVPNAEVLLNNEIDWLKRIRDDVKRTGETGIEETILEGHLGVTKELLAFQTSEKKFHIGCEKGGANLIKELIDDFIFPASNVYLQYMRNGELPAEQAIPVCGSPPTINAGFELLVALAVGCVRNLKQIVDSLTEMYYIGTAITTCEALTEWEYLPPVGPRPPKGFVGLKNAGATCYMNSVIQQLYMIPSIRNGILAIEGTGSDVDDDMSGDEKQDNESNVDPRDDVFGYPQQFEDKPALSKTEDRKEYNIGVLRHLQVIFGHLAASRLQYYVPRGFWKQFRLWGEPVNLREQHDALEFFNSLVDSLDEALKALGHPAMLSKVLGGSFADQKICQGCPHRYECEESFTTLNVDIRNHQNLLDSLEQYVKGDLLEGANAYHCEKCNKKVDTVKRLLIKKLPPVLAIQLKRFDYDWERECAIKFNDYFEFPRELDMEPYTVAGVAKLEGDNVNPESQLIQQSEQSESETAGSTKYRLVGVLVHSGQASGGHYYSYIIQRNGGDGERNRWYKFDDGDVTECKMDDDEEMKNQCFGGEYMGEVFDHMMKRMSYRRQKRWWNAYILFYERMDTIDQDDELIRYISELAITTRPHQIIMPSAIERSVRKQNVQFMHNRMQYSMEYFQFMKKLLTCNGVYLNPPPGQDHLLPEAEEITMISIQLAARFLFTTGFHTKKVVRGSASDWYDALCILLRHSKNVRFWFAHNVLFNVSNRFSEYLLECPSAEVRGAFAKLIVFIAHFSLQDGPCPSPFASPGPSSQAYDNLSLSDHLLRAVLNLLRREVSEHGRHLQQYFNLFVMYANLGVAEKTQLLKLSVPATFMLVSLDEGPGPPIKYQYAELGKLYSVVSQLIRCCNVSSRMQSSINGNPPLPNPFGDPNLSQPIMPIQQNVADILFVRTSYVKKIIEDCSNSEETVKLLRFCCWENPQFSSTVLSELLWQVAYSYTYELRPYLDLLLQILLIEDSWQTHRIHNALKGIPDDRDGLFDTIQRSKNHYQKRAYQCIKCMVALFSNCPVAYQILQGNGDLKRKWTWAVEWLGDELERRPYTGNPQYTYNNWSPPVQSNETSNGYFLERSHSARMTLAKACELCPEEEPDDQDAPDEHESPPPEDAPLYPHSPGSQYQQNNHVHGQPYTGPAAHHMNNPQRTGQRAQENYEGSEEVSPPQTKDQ
In short: as §1

UniProt O00487 = target: UniProt O00487
UniProt O00487, sequence (O00487 whole entry): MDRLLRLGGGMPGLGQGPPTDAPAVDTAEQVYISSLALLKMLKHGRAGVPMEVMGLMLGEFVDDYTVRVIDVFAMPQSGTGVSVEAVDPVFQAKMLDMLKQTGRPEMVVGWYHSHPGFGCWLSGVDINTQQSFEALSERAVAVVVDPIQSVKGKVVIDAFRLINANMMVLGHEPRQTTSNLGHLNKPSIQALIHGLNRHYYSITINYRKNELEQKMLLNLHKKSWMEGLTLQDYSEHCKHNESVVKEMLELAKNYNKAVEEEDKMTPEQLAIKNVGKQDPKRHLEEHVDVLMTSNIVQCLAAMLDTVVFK
In short: as §1

Measured: log2 ratio of Biotin-Ahx-Ub-VS probe labelling

Cl.O=C(CN1CCN(C(=O)CCl)CC1)Nc1ccc(F)cc1
inactive: USP42 0.733 | USP46 0.0462 | USP47 -0.158 | USP48 -0.321 | USP5 0.365 | USP54 0.194 | USP7 -0.291 | USP8 0.234 | USP9X 0.0748 | UniProt O00487 -0.0621
